Source: PubChem
Sampled rows, rich in hits. Any-hit rate of the full collection: about 2.1%.
EP2 mod: modulates human prostaglandin E2 receptor EP2 signaling. induction, % at 25 µM. EP2-expressing cells, cAMP HTRF FRET, PGE2 co-stimulation. actives 0.83% (n = 260,000);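 active = compounds whose cAMP rise, as percent of the full-agonist control response, exceeds 60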;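 note: rat C6 glioma line stably carrying human EP2 under a CMV promoter; the protocol text gives 20 µM as final concentration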
CHT inh: human CHT choline transport inhibition. CHT-expressing cells, membrane potential dye, choline response; hits give low values. B-score at 10 µM. actives 0.86% (n = 310,000). AID 488975;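 active = B-score over 3 SD under the library average, and starting fluorescence ratio not unusually high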;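 note: choline stimulus applied at its EC90 after an EC20 pre-addition; B-score computed on integrated fluorescence ratio after choline addition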
Target sequence (Q9GZV3 whole entry, looked up): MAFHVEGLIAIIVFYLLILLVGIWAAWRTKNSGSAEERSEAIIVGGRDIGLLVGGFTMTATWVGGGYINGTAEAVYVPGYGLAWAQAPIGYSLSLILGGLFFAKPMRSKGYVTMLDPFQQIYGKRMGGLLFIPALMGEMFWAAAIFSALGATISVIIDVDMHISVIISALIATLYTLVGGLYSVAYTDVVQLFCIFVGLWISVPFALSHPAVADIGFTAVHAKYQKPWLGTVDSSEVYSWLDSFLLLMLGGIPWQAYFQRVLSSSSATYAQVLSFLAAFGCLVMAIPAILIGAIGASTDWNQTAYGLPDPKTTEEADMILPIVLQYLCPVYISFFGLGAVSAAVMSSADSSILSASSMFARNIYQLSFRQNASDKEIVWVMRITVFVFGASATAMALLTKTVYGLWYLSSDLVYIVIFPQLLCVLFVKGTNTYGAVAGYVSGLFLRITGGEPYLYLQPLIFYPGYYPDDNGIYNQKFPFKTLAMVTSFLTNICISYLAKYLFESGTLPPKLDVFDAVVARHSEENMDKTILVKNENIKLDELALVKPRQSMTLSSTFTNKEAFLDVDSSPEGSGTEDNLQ
CHT allo act: allosterically activates the human high affinity choline transporter | Q9GZV3 | B-score at 10 µM | actives 0.49% (n = 310,000) | CHT-expressing cells, membrane potential dye, choline EC20; hits give high values; LV-AA mutant CHT in HEK293 cells;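 active = initial fluorescence not abnormally high and integrated response B-score, plate-corrected, over 3 SD above library mean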
PGE2 EP2 inh: blocks the human prostaglandin E2 receptor EP2 | C6 glioma cells expressing human EP2, cAMP TR-FRET; cells stimulated with saturating PGE2 | inhibition, % at 25 µM | actives 0.52% (n = 260,000) | P43116 | AID 1422;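 active = percent inhibition above 40 after rounding to a whole number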;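 note: rat C6 glioma host cells with rolipram phosphodiesterase inhibitor present; the protocol text gives 20 µM as final concentration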
Each line names hits and unclear results; the compound was inactive in the other large screens; ! = not confirmed by another sample.

CCN(C(=O)c1cc2c(=O)n3ccccc3nc2n1C)C1CCCCC1	none (no result: EP2 mod, PGE2 EP2 inh)
O=c1c2ccccc2nc(-c2ccc(Br)cc2)n1Cc1ccccc1	EP2 mod 63
CC(Nc1nc(-c2ccccc2O)nc2ccccc12)c1ccccc1 (configuration not stated)	EP2 mod 70
C=CCn1c(N2CCC(C(=O)NCCCO)CC2)nc2ccccc21	none (no result: CHT inh, CHT allo act)
CCOC(=O)CSc1nnc(COc2ccc(OC)cc2)o1	none (no result: CHT inh, CHT allo act)
O=c1ccsn1Cc1ccccc1	PGE2 EP2 inh 65
CCOc1ccc(O)c(CN2CCC(O)(c3ccc(C)cc3)CC2)c1	none (no result: CHT inh, CHT allo act)
COc1cc(/C=C2/C(C)=C(C#N)c3nc(N)c(C#N)c(C)c32)cc2c1OCO2	none (no result: CHT inh, CHT allo act)
Cc1cc(C)n(-c2cc(C(C)(C)C)nc3c(-c4ccccc4)cnn23)n1	none
COc1ccc(OC)c(-c2csc(N(C)C(=O)COc3ccc(C)cc3)n2)c1	PGE2 EP2 inh 53.9 (no result: CHT inh, CHT allo act)
COCCn1c(-c2cccs2)csc1=Nc1cccnc1	none
CC(C)(C)n1nnnc1C(c1cccc(C#N)c1)N1CCCc2ccccc21 (configuration not stated)	PGE2 EP2 inh 103!
O=C(Cc1c(F)cccc1Cl)c1ccc(O)cc1O	none
CN(C)CCCNC(=O)CN1N=C(C(C)(C)C)Cn2c(cc3sccc32)C1=O	none (no result: CHT inh, CHT allo act)
Cc1n[nH]c(C)c1Sc1ccccc1[N+](=O)[O-]	none
O=C(CN1CCOCC1)Nc1sc2c(c1C(=O)c1ccccc1)CCC2	none (no result: CHT inh, CHT allo act)
CCOc1cccc(C(=O)NC2CCCCC2)c1	none
COc1cccc(/C=C2/C(=O)NN(c3ccc(Br)cc3)C2=O)c1O	CHT inh -6.9 (no result: EP2 mod, PGE2 EP2 inh)
COC(=O)c1ccccc1NC1=C/C(=N\S(=O)(=O)c2ccc(C(=O)O)cc2)c2ccccc2C1=O	none (no result: EP2 mod, PGE2 EP2 inh)
CCn1c(=O)n(CC(=O)N2CCCC3CCCCC32)c2cccnc21 (configuration not stated)	none (no result: CHT inh, CHT allo act, PGE2 EP2 inh)
Cc1cc(C)c2nc(NCCNC(=O)NC3CCCCC3)c(C#N)cc2c1	none (no result: CHT inh, CHT allo act)
OC(CN1CCN(c2ccccc2Cl)CC1)c1ccc2c(c1)CCO2 (configuration not stated)	none (no result: CHT inh, CHT allo act)
COc1ccc(CN(C(=O)c2ccco2)c2ccc(C)c(C)c2)cc1	EP2 mod 65
CCOC(=O)c1oc2ccccc2c1NC(=O)c1cccc(OC)c1	EP2 mod 63
O=C1CCc2cc(S(=O)(=O)NC(c3ccccc3)c3ccccc3)ccc2N1	none (no result: CHT inh, CHT allo act)
CN(C)Cc1cc(C(F)(F)F)ccc1C(O)(c1ccccc1)c1ccccc1	PGE2 EP2 inh 46 (no result: CHT inh, CHT allo act)
CCOC(=O)C1CCN(C(=O)c2[nH]c3ccc(OC)cc3c2C)CC1	none (no result: EP2 mod, PGE2 EP2 inh)
CCC(c1nnnn1C1CCCC1)N(Cc1cc2cc(C)cc(C)c2[nH]c1=O)C1CCCCC1 (configuration not stated)	none (no result: CHT inh, CHT allo act)
CCOCCCNC(=S)N(Cc1ccccc1)Cc1cc2cc(C)c(C)cc2[nH]c1=O	none (no result: CHT inh, CHT allo act)
CCCCN(CCCC)C(=O)c1sc2nc(N3CCOCC3)c3c(c2c1N)CCCC3	EP2 mod 87
CCC(=O)OCCn1c(=O)c2cc3c(=O)n(CCOC(=O)CC)c(=O)c3cc2c1=O	PGE2 EP2 inh 95.3
O=C(Nc1nc(-c2cccs2)cs1)c1ccco1	none
Cc1cc(N2CCN(Cc3cn(C)nc3-c3cccc(Cl)c3)CC2)cc(C)n1	none
O=c1ccc2[n+]([O-])c3ccc(O)cc3oc-2c1	PGE2 EP2 inh 83 (no result: CHT inh, CHT allo act)
COc1ccc(/C=C/C(=O)NCCn2c(C)cc3ccccc32)cc1OC	PGE2 EP2 inh 114
COc1cc(C(=O)Nc2ccc3c(c2)ncn3C)cc(OC)c1OC	none (no result: EP2 mod, PGE2 EP2 inh)
CC(=O)CSc1nc2ccc(Nc3nc(N4CCOCC4)nc(N4CCOCC4)n3)cc2s1	none
Cc1ccc(C)c(N2CCN(Cc3nnnn3C3CCCCC3)CC2)c1	EP2 mod 61!
CO[C@@H]1/C=C\O[C@]2(C)Oc3c(C)c(O)c4c(O)c(c(CN5CCN(C)CC5)c(O)c4c3C2=O)NC(=O)C(C)=C/C=C\[C@@H](C)[C@@H](O)[C@H](C)[C@@H](O)[C@H](C)[C@H](OC(C)=O)[C@@H]1C	PGE2 EP2 inh 40 (no result: CHT inh, CHT allo act)
Cc1cc(C)c2nc(C(F)(F)F)nc(N3CC(C)OC(C)C3)c2c1 (configuration not stated)	EP2 mod 61.3 (no result: PGE2 EP2 inh)
CCCc1nc2cc(NC(=O)COc3ncnc4ccccc34)ccc2n1C	none (no result: CHT inh, CHT allo act)
C[n+]1cc2c3c(ccc2c2ccc4cc5c(cc4c21)OCO5)OCO3	PGE2 EP2 inh 118.3 (no result: CHT inh, CHT allo act)
COc1ccc2cc(CN(Cc3cccs3)C(=O)c3ccc(F)cc3)c(=O)[nH]c2c1	none (no result: CHT inh, CHT allo act)
CCn1c(=O)c(C(=O)NCc2cccnc2)c(O)c2ccccc21	EP2 mod 65
COc1ccc(-c2ccc(SCC(=O)Nc3nc(C)c(C)s3)nn2)cc1	none (no result: CHT inh, CHT allo act)
Cc1ccc2ncnc(Nc3ccccc3)c2c1	none
COc1ccccc1N1C(=O)C=C(Sc2nc(C)cc(C)n2)C1=O	PGE2 EP2 inh 42
Oc1ccccc1-c1nc(NC2CCCC2)c2ccccc2n1	none (no result: EP2 mod, PGE2 EP2 inh)
C[c-]1[c-](C)[c-](C)[c-](C)[c-]1C.[Fe].c1cc2nccc(N3CCCC3)[c-]2c1 (configuration not stated)	PGE2 EP2 inh 55.1!
CC(O)c1cccc(NC(=O)[C@H]2C[C@@H](c3cccs3)NS(=O)(=O)N2C)c1 (some centres not stated)	none (no result: CHT inh, CHT allo act, PGE2 EP2 inh)
N#Cc1c(N2C(=O)Nc3ccccc3N2O)sc2c1CCCC2	none
NC(=O)c1cn(-c2ccccc2)nc1-c1cc2ccccc2oc1=O	EP2 mod 98.2
Cc1cc(C)c2cc(CN(CCCN3CCOCC3)C(=O)Nc3ccc(F)cc3)c(=O)[nH]c2c1	none (no result: CHT inh, CHT allo act)
COc1ccccc1CNC(=O)CN1CCC(N2CCCCC2)CC1	none (no result: CHT inh, CHT allo act)
CCOc1ccc2[nH]c(=O)c(C(c3nnnn3CCOC)N3CCN(CC)CC3)cc2c1 (configuration not stated)	none (no result: CHT inh, CHT allo act)
Cc1ccc(C(=O)NCCCN2CCOCC2)cn1	none (no result: CHT inh, CHT allo act)
Cc1cc(N/N=C/c2ccc(O)c(C)c2O)nc(-c2ccccc2O)n1	PGE2 EP2 inh 90.5
CCNc1ccc(S(=O)(=O)C(F)(F)F)cc1NC(=O)C12CCC(CC1)C2	PGE2 EP2 inh 76
CCn1c(/C=C\c2ccccc2C)nc2ccccc2c1=O	none
O=C(Nc1nnc(-c2cccs2)s1)c1ccco1	PGE2 EP2 inh 44 (no result: CHT inh, CHT allo act)
O=C(Nc1ccc(Cl)c(Cl)c1)c1cc2ccc(O)cc2oc1=O	none (no result: CHT inh, CHT allo act)
Cc1ccc(S(=O)(=O)Oc2cc(S(=O)(=O)O)cc3cc(S(=O)(=O)O)cc(N)c23)cc1	PGE2 EP2 inh 61 (no result: CHT inh, CHT allo act)
CCn1c(SCC(=O)OCc2ccccc2)nc2ccccc2c1=O	none (no result: CHT inh, CHT allo act)
CC(C)C(=O)Nc1nnc(SCC(=O)NC2CCCCC2)s1	none (no result: CHT inh, CHT allo act)
COc1cc(C(=O)Nc2ccc3c(c2)nc(C)n3C)cc(OC)c1OC	CHT allo act 6.5 (no result: EP2 mod, PGE2 EP2 inh)
CCCCCOc1ccc(CSC(=N)N)cc1[N+](=O)[O-]	PGE2 EP2 inh 46
C=CCn1c(SCC(=O)OC)nc2sc3c(c2c1=O)CCN(C)C3	CHT allo act 6.3
FC(F)(F)c1cc(-c2ccc3c(c2)OCO3)nc(=S)[nH]1	none (no result: CHT inh, CHT allo act)
